Test results published in PubChem BioAssay AID588342 (National Center for Advancing Translational Sciences (NCATS), 2011).
Among all 360,000 compounds or so, about 25,000 (6.9%) were called active. About 9% were inconclusive and are not listed. The call rests on the fitted dose curve; in most records, active means well fitted inhibition curve with a large enough effect; inconclusive means small, poorly fitted or top-dose-only effect; inactive means flat fitted curve, though single readings scatter. The list comes from a sample in which actives are over-represented; it also holds similar structures and randomly drawn compounds. A call without a number means that no potency is given here.

Target: Luciferin 4-monooxygenase (Photinus pyralis) (UniProt P08659)
Assay: qHTS profiling assay for firefly luciferase inhibitor/activator using purifed enzyme and Km concentrations of substrates (counterscreen for miR-21 project); further: nearly all actives have a fitted effect of over 55% in size
Settings: purified FLuc, luminescence inhibition; series mostly up to 57.5 µM
In short: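 Purified P. pyralis luciferase, 10 nM final, with Km-level 10 uM D-luciferin and 10 uM ATP in 50 mM Tris acetate pH 7.5, 10 mM Mg acetate, 0.01% Tween-20, 0.05% BSA; 6-point qHTS titration about 60 µM downward; luminescence read.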
Potency means the concentration at half of the fitted maximal effect.

Luciferin 4-monooxygenase (Photinus pyralis), sequence (P08659 whole entry, looked up): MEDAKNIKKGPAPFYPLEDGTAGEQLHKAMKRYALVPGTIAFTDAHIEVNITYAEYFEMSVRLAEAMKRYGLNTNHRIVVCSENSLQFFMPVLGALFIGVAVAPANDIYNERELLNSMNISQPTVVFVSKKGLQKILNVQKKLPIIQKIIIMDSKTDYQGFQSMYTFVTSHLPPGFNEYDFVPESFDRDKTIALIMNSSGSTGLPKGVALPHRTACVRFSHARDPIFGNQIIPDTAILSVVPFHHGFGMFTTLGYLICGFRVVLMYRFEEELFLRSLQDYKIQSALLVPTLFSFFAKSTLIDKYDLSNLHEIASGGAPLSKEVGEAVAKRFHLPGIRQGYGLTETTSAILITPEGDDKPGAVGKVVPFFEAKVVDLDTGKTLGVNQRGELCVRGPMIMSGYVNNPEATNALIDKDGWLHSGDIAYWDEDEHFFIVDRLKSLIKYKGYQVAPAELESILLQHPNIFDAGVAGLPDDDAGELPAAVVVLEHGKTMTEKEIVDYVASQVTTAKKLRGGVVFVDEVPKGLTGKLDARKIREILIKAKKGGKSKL

Row | Compound | Potency
1 | c1ccc(-c2cn3c(n2)CCc2ccc4cccnc4c2-3)cc1 | 10.7 µM (active)
2 | Cc1ccc2cccc(NC(=O)C(C)Oc3ccc(C)c(C)c3)c2n1 (configuration not stated) | inactive
3 | O=C(CSc1ncnc2sccc12)N1CCN(C(=O)c2cccs2)CC1 | inactive
4 | CCCC(=O)N(CCN1CCOCC1)c1nc2ccc(OCC)cc2s1 | inactive
5 | COc1cccc(NC(=O)CSC2=Nc3ccccc3C3=NC(CC(=O)NC4CCCCC4)C(=O)N23)c1 (configuration not stated) | inactive
6 | c1ccc(-n2ncc3c(N4CCCC4)ncnc32)cc1 | 4.26 µM (active)
7 | Cc1ccc(S(=O)(=O)c2nnn3c2nc(N2CCN(c4ccccc4F)CC2)c2cc(Cl)ccc23)cc1C | inactive
8 | Cc1ccc(NC(=O)CN(C)C(=O)c2cccc(S(=O)(=O)N3CCCC3)c2)cc1 | inactive
9 | CCc1cccc(NC(=O)CN(c2ccc(C)c(C)c2)S(=O)(=O)c2ccsc2C(=O)OC)c1 | inactive
10 | C=CCn1c(SCc2c(C)noc2C)nc2sc3c(c2c1=O)CCC(C)C3 (configuration not stated) | inactive
11 | COc1cccc(/C=N\NC(=O)C2=NNC(=O)C2C)c1O (configuration not stated) | 6.01 µM (active)
12 | CC(=O)Nc1ccc(NC(=O)C2CCCN(S(=O)(=O)c3ccc4c(c3)CCCC(=O)N4)C2)cc1 (configuration not stated) | inactive
13 | COc1ccccc1C(=O)Nc1ccc(C)c(S(=O)(=O)N2CCCCC2)c1 | inactive
14 | CCn1nccc1C(=O)Nc1ccc(S(=O)(=O)NC23CC4CC(CC(C4)C2)C3)cc1 | inactive
15 | OCC[C@H]1C[C@@H](O)[C@H](O)[C@@]2(OCCc3ccccc32)O1 | inactive
16 | CCn1ncc(C2=NOC(C(=O)Nc3ccccc3C(=O)OC)C2)c1C (configuration not stated) | inactive
17 | COc1ccc(C(=O)NNC(=S)NC(=O)c2ccccc2)cc1 | inactive
18 | COc1ccc(CNC(=O)CSc2nc3ccccc3nc2Cc2ccccc2)cc1 | inactive
19 | COc1ccc(-c2nnc(SC(C)C(=O)NC3CC3)o2)cc1 (configuration not stated) | inactive
20 | COc1ccc(N2CCN(S(=O)(=O)CCNC(=O)C(c3ccccc3)c3ccccc3)CC2)cc1 | inactive
21 | Cc1ccc(Nc2nnc(SC(C)C(=O)NC3CC3)s2)cc1 (configuration not stated) | inactive
22 | Cc1ccnc(NC(=O)c2ccco2)n1 | inactive
23 | CCN(C(=O)c1sc2cc(OC)ccc2c1Cl)c1ccccc1 | inactive

Row | Compound | Potency
24 | O=C(CCc1nc(CN2CCN(S(=O)(=O)c3ccc(Br)cc3)CC2)no1)N1CCCCC1 | inactive
25 | Cc1cc(C)n(CC(=O)Nc2ccc([N+](=O)[O-])cc2)n1 | inactive
26 | CSCCC(NC(=O)c1ccccc1)C(=O)N1CCCCCCC1 (configuration not stated) | inactive
27 | CCOC(=O)N1CCC(NC(=O)c2cnn(-c3cccc(C)c3)c2C2CCN(C(=O)OC(C)(C)C)CC2)CC1 | inactive
28 | Cc1cccc(Nc2nc(C)nc(N)c2S(=O)(=O)c2ccccc2)c1 | inactive
29 | O=C(CSc1nc(-c2ccccc2)cs1)Nc1cccc([N+](=O)[O-])c1 | 10.7 µM (active)
30 | CC1(C)CCSC(/C=C/c2ccccc2)=N1 | 13.5 µM (active)
31 | N#C/C(=C(/O)COC(=O)COc1ccc(Cl)cc1)c1nc2ccccc2[nH]1 | inactive
32 | CCc1cccc(CC)c1NC(=O)Cn1c(=O)c(-c2cc(C)ccc2NC(C)=O)nc2ccccc21 | inactive
33 | COC(=O)c1ccc(Sc2ccc(F)cc2)c(N)c1 | 21.3 µM (active)
34 | Cc1cc(-c2csc(N)n2)c(C)n1-c1ccccc1 | 19 µM (active)
35 | O=C(CSc1nc(=O)n2ccccc2n1)Nc1ccc2c(c1)OCCO2 | inactive
36 | Cn1nc(C(=O)OCC(=O)N(Cc2ccccc2)C(C)(C)C)c2ccccc2c1=O | inactive
37 | CCCn1c2ccccc2c2cnn(CC(=O)NCCCOC(C)C)c(=O)c21 | inactive
38 | Cc1cccc(OCC(=O)Nc2ccc(NC(=O)c3ccco3)c(C)c2)c1 | inactive
39 | CN(Cc1ccccc1)c1ncnc2onc(-c3ccc(F)cc3)c12 | inactive
40 | Cc1nc2cc(NC(=O)NC3CC3)ccc2n1C | inactive
41 | Cc1cnc(NC(=O)Cn2cnc3c2c(=O)n(C)c(=O)n3C)s1 | inactive
42 | COc1cc(/C=C2/C(=O)NN(c3ccc(F)cc3)C2=O)cc([N+](=O)[O-])c1O | 26.9 µM (active)
43 | O=C(c1noc2c1CCCC2)N1CCc2ccccc2C1 | 16.9 µM (active)
44 | O=C(CCc1ccccc1Cl)Nc1ccc(S(=O)(=O)Nc2nccs2)cc1 | inactive
45 | COc1ccc(NC(=O)CSC2=Nc3ccccc3C3=NC(CC(=O)NCc4ccccc4OC)C(=O)N23)cc1Cl (configuration not stated) | inactive
46 | COC(=O)c1ccc(CSc2nc3cc(Cl)ccc3o2)cc1 | inactive

Row | Compound | Potency
47 | O=C(c1ccc(C(F)(F)F)cc1)N1CCC(c2nc(-c3ccc(S(=O)(=O)N4CCCC4)cc3)no2)CC1 | inactive
48 | c1ccc(-c2cc(-c3nnc4sc(-c5ccccn5)nn34)[nH]n2)cc1 | 10.7 µM (active)
49 | Cc1ccc(C)c(CN2C(=O)c3ccccc3S(=O)c3ccc(C(=O)N4CCOCC4)cc32)c1 (configuration not stated) | inactive
50 | CCOC(=O)CSc1nnc(NC(=O)c2cccc(S(=O)(=O)N3CCCC3)c2)s1 | 23.9 µM (active)
51 | CC(C)N(Cc1nnc(-c2ccc(Cl)cc2)o1)C(=O)C1=COCCO1 | inactive
52 | Oc1ccc(/C=N/Nc2nc(-c3ccccc3F)nc3ccccc23)c(O)c1 | 10.7 µM (active)
53 | Cc1ccc(Cn2cc(CCC(=O)NCc3ccc(OC(C)C)cc3)c3ccccc32)cc1 | inactive
54 | O=C(CCC(=O)N1CC2CCCN2c2ccccc21)NCc1ccccc1Cl (configuration not stated) | inactive
55 | COc1ccccc1CNC(=O)CCCN1C(=O)NC2(CCCC2)C1=O | inactive
56 | CCn1c2ccccc2c2cc(CN3CCN(Cc4cccc(Cl)c4)CC3)ccc21 | inactive
57 | CC(=O)NCCC(=O)Nc1nc(C)c(Cc2ccc3c(c2)OCO3)s1 | inactive
58 | O=S(=O)(c1ccc2nc(NCc3ccccc3Cl)ccc2c1)N1CCCCC1 | inactive
59 | CCOc1ccccc1NC(=O)Cn1c2ncccc2c(=O)n1-c1ccc(C)c(C)c1 | inactive
60 | COc1ccccc1N1CCN(C(=O)c2cn(-c3ccccc3)nc2-c2cccnc2)CC1 | 9.53 µM (active)
61 | CCOC(=O)N1CCN(Cc2nc3cc(NC(C)=O)ccc3n2C)CC1 | inactive
62 | CC(=O)Nc1ccc(NC(=O)c2ccc3c(c2)C(=O)N(c2ccccc2C)C3=O)cc1 | inactive
63 | O=C(c1ccc(Oc2ccc(Cl)cc2)c([N+](=O)[O-])c1)N1CCCC1 | inactive
64 | CC(C)C(=O)OCC(=O)Nc1ccc2c(c1)CCC2 | 19 µM (active)
65 | COc1ccccc1CNS(=O)(=O)c1cc(Br)cc2c1N(C(C)=O)C(C)C2 (configuration not stated) | inactive
66 | O=C(Nc1ncccc1O)c1ccc(C(=O)c2ccccc2)cc1 | 26.9 µM (active)
67 | C[C@@H](NC(=O)c1nc[nH]c1C(=O)N1CCN(C(=O)OC(C)(C)C)CC1)c1ccccc1 | inactive
